KCNQ2 block – rat KCNQ2 potassium channel inhibitors, primary screen, cell-based, CHO-K1, FluxOR thallium flux, B-score; Potassium voltage-gated channel subfamily KQT member 2 (Rattus norvegicus), O88943; B-score at 10 µM; actives 1.1% (n = 310,000); 20 min; stronger effect = lower value;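 active means fluorescence ratio B-score at most minus 3 library SDs, with starting brightness B-score within 2 library SDs, cut at about -5.5 in these data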
KCNQ2 enhance – potentiators of rat KCNQ2 potassium channel | Potassium voltage-gated channel subfamily KQT member 2 (Rattus norvegicus), O88943 | CHO-K1 KCNQ2, FluxOR thallium flux fluorescence; stronger effect = higher value | B-score at 10 µM | actives 0.54% (n = 310,000) | AID 2239, 2010;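 active means fluorescence ratio B-score at least 3 SD of library B-scores, with initial fluorescence B-score within 3 of them, cut at about 5.3 in these data; same plate scores as AID 2156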;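 further: B-score of peak minus minimum over baseline fluorescence ratio after K+ and Tl+ stimulus; positive B-score means potentiation of KCNQ2 with more thallium influx and brighter signal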
Kir21 conf inh – mouse Kir2.1 channel blockers, retest, confirmation, cell-based, FluxOR thallium flux, duplicate | AID 2032, 2009 | shares compounds with KCNQ2 enhance | Kir2.1-expressing cells, FluxOR thallium flux fluorescence; stronger effect = lower value | Tl flux remaining, % of negative control (stronger effect = lower value), % at 10 µM | actives 41% (n = 2,300);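 active means Primary-screen hit whose thallium flux fell at least 3 control SD below untreated wells in both duplicates, with normal baseline fluorescence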;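 further: 0% = blank wells without stimulus and 100% = stimulated no-compound controls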
Target sequence (P35561 whole entry, looked up): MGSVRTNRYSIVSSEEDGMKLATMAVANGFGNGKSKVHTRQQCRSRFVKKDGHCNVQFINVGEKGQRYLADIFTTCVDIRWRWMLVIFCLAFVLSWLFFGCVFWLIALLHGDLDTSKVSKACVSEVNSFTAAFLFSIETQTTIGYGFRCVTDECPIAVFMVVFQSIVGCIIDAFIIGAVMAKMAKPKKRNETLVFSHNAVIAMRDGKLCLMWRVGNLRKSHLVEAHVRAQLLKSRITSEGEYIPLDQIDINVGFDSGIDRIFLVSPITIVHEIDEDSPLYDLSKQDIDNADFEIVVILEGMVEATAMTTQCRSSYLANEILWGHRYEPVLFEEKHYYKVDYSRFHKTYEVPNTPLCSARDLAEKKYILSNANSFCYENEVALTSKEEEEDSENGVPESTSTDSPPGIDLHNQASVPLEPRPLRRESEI
HEK293 Tl flux – alters thallium flux in parental HEK293 cells, Kir2.1 counter-screen. FluxOR signal as % of negative control (100 = no effect), % at 10 µM. FluxOR thallium flux fluorescence; 0% = unstimulated blank wells. AID 2105. actives 19% (n = 2,300). shares compounds with KCNQ2 enhance;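 active means dye signal at least 3 control SD above or below untreated wells in both duplicates, raw fluorescence within 3, either direction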;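 further: percent is based on the flux ratio of peak minus minimum fluorescence over baseline F0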
CHO-K1 Tl ctr – nonspecific thallium flux increase in parental CHO-K1, confirmation, counter-screen for KCNQ2 potentiator project, cell-based, FluxOR thallium flux, duplicate; shares compounds with KCNQ2 enhance; AID 2282, 2010; parental CHO-K1 cells, FluxOR thallium flux fluorescence; zero = vehicle mean+3SD, 100% = vehicle-minus-blank window; actives 43% (n = 1,200); activity increase over 3SD of controls, % at 10 µM;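 active means signal rise of at least 3 SD above the untreated control mean, in both duplicate wells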;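 further: counter screen of KCNQ2 potentiator hits so any rise reflects channel-independent effects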
KCNQ1 sel pot – human KCNQ1 channel potentiation off-target, confirmation, selectivity assay for KCNQ2 potentiator project, cell-based, CHO, FluxOR thallium flux; shares compounds with KCNQ2 enhance; CHO KCNQ1 stable, FluxOR thallium flux fluorescence; beyond 3SD, as % of vehicle-control signal; activation over 3SD threshold, % at 10 µM; actives 28% (n = 1,200);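 active means fluorescence ratio rise of at least 3 SD of vehicle wells above their mean, in both replicate wells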;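 further: 0% = vehicle mean plus 3 SD and 100% = vehicle minus unstimulated blank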
KCNQ2 pot conf – rat KCNQ2 channel potentiators, confirmation, cell-based, CHO, FluxOR thallium flux, duplicate; actives 68% (n = 1,200); potentiation, less the hit threshold, % at 10 µM; shares compounds with KCNQ2 enhance; CHO-KCNQ2 cells, FluxOR thallium flux fluorescence;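 active means fluorescence ratio rising 3 SD or more over the vehicle control mean in both replicates, plus primary screen hit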;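 further: peak minus minimum thallium fluorescence divided by baseline after K/Tl stimulus; 0% = vehicle mean plus 3 SD and 100% = vehicle minus unstimulated blank difference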
Kir2-1 sel – mouse Kir2.1 channel activation off-target, confirmation, selectivity assay for KCNQ2 potentiator project, cell-based, HEK293, FluxOR thallium flux | actives 2% (n = 1,200) | shares compounds with KCNQ2 enhance | activity over 3SD threshold, % at 10 µM | HEK293 Kir2.1, FluxOR thallium flux fluorescence;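 active means fluorescence ratio rise of at least 3 SD above the vehicle-control mean, seen in both replicates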;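 further: 0% = vehicle mean plus 3 SD and 100% = vehicle minus no-stimulus blank window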
KCNQ2 W236L MoA – potentiators of retigabine-insensitive KCNQ2 W236L, mechanism study for KCNQ2 potentiator project, cell-based, rat KCNQ2 W236L, CHO, automated patch clamp | shares compounds with KCNQ2 enhance | automated patch clamp current | current increase over 3SD of negative controls (%), stronger effect = higher value, % at 25 µM | actives 10% (n = 940);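 active means current increase at least 3 SD of the untreated controls above them in both duplicate recordings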
The depositor's hits bear a star; i = inactive; · = no result given. A selection: hits, their analogues and other compounds. The true share with any hit is near 1.6%.

SMILES | KCNQ2 block | KCNQ2 enhance | Kir21 conf inh | HEK293 Tl flux | others
CN(C)CCCN1c2ccccc2Sc2ccc(Cl)cc21 | i | 0.4 | 28%* | i
CCC(C)Sc1cccc(-c2nc3ccc(C)cn3c2NCc2ccccc2)c1 (centres undefined) | i | · | · | ·
COc1ccc2c(c1)nc(SCC(O)c1ccccc1)n2C (centres undefined) | i | 1 | · | ·
COc1ccc(-c2[nH]ncc2CNC(C)c2ccccc2Cl)cc1F (centres undefined) | i | 3 | 60%* | i
CCNCc1cc(Cl)c(OCc2ccccc2)c(OCC)c1 | i | · | 42%* | i
CN(C)C(=S)Nc1ccc(Cc2ccncc2)cc1 | i | · | · | ·
COc1ccc(NC(=O)N2C3CCCC2CC(NC(=O)c2ccccc2)C3)cc1 (centres undefined) | i | 0.33 | · | ·
Cc1cc(C)c(NC(=O)C2CC3CCC2C3)c(C)c1 (centres undefined) | i | 28* | i | i | CHO-K1 Tl ctr=-6;KCNQ1 sel pot=-12;KCNQ2 pot conf=112*;Kir2-1 sel=-21;KCNQ2 W236L MoA=i
CCCNC(=O)c1nnsc1S(=O)c1ccc(Cl)cc1 (centres undefined) | -6.8* | -6.8 | 74%* | i
Cc1ccc(NC(=O)Nc2ccc3c(c2)OCO3)cc1F | i | 0.27 | · | ·
CC(=O)Oc1ccc(/C(C)=N/N2CCN(Cc3ccc(C)cc3)CC2)cc1 | i | 1 | · | ·
Cc1cccc(N(CC(=O)NCC2CCCO2)C(=O)CNS(=O)(=O)c2ccc(Cl)cc2)c1 (centres undefined) | i | 1.2 | · | ·
CNC[C@H](CC1CCCCC1)NC[C@H](Cc1ccccc1)NCCC12CC3CC(CC(C3)C1)C2 | i | 1.3 | i | i
O=C1NC(c2ccccc2)=C(c2nc3ccccc3s2)C(c2ccccc2)N1 (centres undefined) | i | 5.9* | i | i | CHO-K1 Tl ctr=18*;KCNQ1 sel pot=-18;KCNQ2 pot conf=8.2*;Kir2-1 sel=-19;KCNQ2 W236L MoA=i
Cc1cccc(NC(=O)C23CCC(C)(C2Br)C3(C)C)c1 (centres undefined) | i | 10* | i | i | CHO-K1 Tl ctr=-2;KCNQ1 sel pot=7.4*;KCNQ2 pot conf=-6;Kir2-1 sel=-47;KCNQ2 W236L MoA=i
CCCCC(=O)OCc1nc(N)nc(Nc2ccccc2C)n1 | i | 1.1 | · | ·
O=C(c1ccccc1)c1ccc(OCC(O)CNCc2cccc(Cl)c2)cc1 (centres undefined) | i | · | 48%* | i
CS(=O)(=O)N(CC(=O)N1CCN(Cc2ccccc2)CC1)c1cccc(F)c1 | i | · | · | ·
CSc1nnc([C@@H]2CCCN2C(=O)OC(C)(C)C)o1 | i | · | · | ·
CC1(C)Cc2cccc(OCC(=O)N3CCN(c4cccc(Cl)c4)CC3)c2O1 | i | · | · | ·
Cc1ccc(-c2cc(C(=O)O)c3cc(Br)ccc3n2)o1 | i | 1.7 | · | ·
O=C(c1ccc2nc[nH]c2c1)N1CCN(c2ncc(C(F)(F)F)cc2Cl)CC1 | i | 2.3 | · | ·
CC(C)Cc1nc(N2CCN(C(=O)c3ccco3)CC2)c(C#N)c2c1CCC2 | i | · | · | ·
CC(=O)C1=C(C)NC(SCC(=O)c2ccc(C)cc2)=C(C#N)C1c1ccco1 (centres undefined) | i | 12* | i | i | CHO-K1 Tl ctr=-12;KCNQ1 sel pot=-20;KCNQ2 pot conf=-22;Kir2-1 sel=-46
C/C(N)=C(/C#N)C(=O)CSc1nc2ccccc2c(=O)n1Cc1ccc(C)cc1 | i | · | · | ·
SMILES | KCNQ2 block | KCNQ2 enhance | Kir21 conf inh | HEK293 Tl flux | others
CC1(C)c2[nH]c3ccccc3c2C[C@H]2C(=O)N(Cc3ccc(F)cc3)C(=O)N21 | i | 0.14 | · | ·
NC(=S)N/N=C1\CCOc2ccc(F)cc21 | i | 1.8 | · | ·
Cc1ccc(S(=O)(=O)N2CCCC2C(=O)Nc2nc3ccccc3s2)cc1 (centres undefined) | i | · | · | ·
Cc1cccc(NCc2nc3ccccc3n2C)c1 | i | 0.47 | · | ·
O=C(Nc1ccccc1N1CCN(C(=O)c2ccccc2)CC1)c1ccc(Cl)cc1 | i | · | · | ·
O=C(CCNC(=O)c1ccc(Br)cc1)Nc1ncccc1O | i | 0.22 | · | ·
Cc1ccn2c(=O)nc(SCC(=O)N3CCCC3)nc2c1 | i | 1 | · | ·
CCOc1ccc(N2C(=O)C3=C(C(c4ccc(Cl)cc4)=NCCN3)C2c2cccnc2)cc1 (centres undefined) | i | · | · | ·
Cc1nc(N2CCN(Cc3ccccc3)CC2)c(C#N)c2c1COC(C)(C)C2 | i | · | 60%* | i
O=C(CSc1cccc[n+]1[O-])Nc1c(Br)cc([N+](=O)[O-])cc1Br | i | 2.7 | · | ·
Cc1cc(C)n(C(C)CNS(=O)(=O)c2ccccc2)n1 (centres undefined) | i | · | · | ·
Cc1ccn(CC(=O)NC2CC(C)(C)Cc3c2cnn3-c2ccc(F)cc2)n1 (centres undefined) | i | 0.65 | · | ·
Cc1ccc(C(C)C)c(OCC(O)CN2CCc3ccccc3C2)c1 (centres undefined) | i | · | 63%* | i
COc1ccc(CNC(=O)CN(C)Cc2ccc(SC)cc2)cc1 | i | · | i | i
COc1ccccc1C(=O)NNC(=O)C1CC=CCC1 (centres undefined) | i | · | · | ·
Cc1ccc(C)c(CSCc2nc3ccccc3[nH]2)c1 | i | · | 74%* | i
O=C(O)c1ccc(NC2=C(Cl)C(=O)c3ccccc3C2=O)cc1 | -10* | -10 | i | i
Cc1ccc(CNc2ncc(-c3ccc4c(c3)OCO4)n2C)cc1 | -6* | -6 | 22%* | i
